Assay results taken from PubChem BioAssay AID1671189 (National Center for Advancing Translational Sciences (NCATS), 2021).
About 70 (6%) of roughly 1,100 compounds were called active. Where a call stands in place of a potency, no number is given. Not shown: some 22% with an inconclusive outcome. Calls come from the whole dose curve; as a rule, active = well fitted curve in the direction sought with a large enough effect; inconclusive = small, poorly fitted or top-dose-only effect, or another doubt; inactive = no such curve, though single readings can be large or run the other way. The sample as a whole holds a higher share of actives than the screen did.

Molecular target: Polyunsaturated fatty acid lipoxygenase ALOX12 (Homo sapiens) (UniProt P18054)
Experiment: Confirmatory qHTS assay for inhibitors of human arachidonate 12S-lipoxygenase (ALOX12): Round 2
Conditions: purified human 12-LOX, xylenol orange absorbance; series mostly up to 125 µM
Text: Assay Provider: Theodore R. Holman Ph.D. University of California, Santa Cruz, California Human lipoxygenase 12hLO is a member of the closely related lipoxygenase family of enzymes which catalyze the site-specific oxidation of arachidonic acid to various hormone precursor molecules and as such is a candidate for drug development in a variety of disease areas, such as cancer and inflammation. Inhibition of 12hLO activity was screened by utilizing arachidonic acid as a substrate. The extent of hydroperoxide product formation was measured by a secondary chromogenic reaction in which xylenol orange (XO, Sigma-Aldrich, cat. number 39,818-7) reacts with the ferric ions produced from the reaction between the hydroperoxide and ferrous ions. The Fe (III)-XO complex is characterized with red-shifted absorbance at 560 nm. A purified preparation of human 12hLO was supplied by Dr. Holman laboratory, University of California, Santa Cruz.
PROTOCOL TABLE SEQUENCE No. (e.g., 1, 2, 3, etc.); […] (e.g., Cells, Incubation, Reagent, etc.); VALUE; DESCRIPTION 1; Enzyme; 3 uL; 150 nM 12hLO enzyme solution dispensed in 1536-well Greiner black, clear bottom plates. 2; Compound; 23 nL; compounds and controls were added. 3; Incubate; 15 min; room temperature. 4; Substrate; 1 uL; 40 uM arachidonic acid (final concentration). 5; Incubate; 30 min; room temperature. 6; Reagent; 4 uL; Fe-XO solution was added to each well. 7; Incubation; 30 min; room temperature 8; Detector; absorbance; Read 1 at 405 nm absorbance using ViewLux (PerkinElmer) CCD imager. 9; Detector; absorbance; Read 2 at 573 nm absorbance using ViewLux (PerkinElmer) CCD imager. NOTES (numbers refer to sequence above) 1; 150 nM 12hLO (final concentration) in buffer solution (25 mM Hepes, 0.01% Triton X-100, pH 7.0) was dispensed in columns 1, 2, 5-48. Column 1 is neutral (100% activity). Buffer only was dispensed in columns 3 and 4 as no enzyme negative controls. The plates were covered with metal lids with gas-exchange holes. 2; Compounds were pin transferred via a Kalypsys Pin Tool (Wako USA) in column 5 - 48. Control compound was transferred in column 2, titration of nordihydroguaiaretic acid (NDGA, Sigma-Aldrich, N5023) with top concentration of 20 mM in DMSO then 1:3 dilution in duplicate. Dilution factor of 23 nL into 4 uL final assay volume. 3; Covered assay plates were incubated for 15 min at room temperature. 4; Substrate was added to start the reaction; 40 uM arachidonic acid (Sigma-Aldrich, St. Louis, MO) was dispensed throughout the plate. 6; Chromogenic detection reagent solution (divalent iron/xylenol orange, Fe-XO) was added to each well: 200 uM xylenol orange, 300 uM ferrous ammonium sulfate prepared freshly in 50 mM sulfuric acid. 8, 9; Two absorbance readouts were obtained at 405 nm and at 573 nm using a ViewLux high-throughput CCD plate imager (PerkinElmer). The 573 to 405 (Read 2 / Read 1) absorbance ratio was used to compute reaction progress.
Potency is the fitted concentration of half-maximal effect.

Polyunsaturated fatty acid lipoxygenase ALOX12 (Homo sapiens), sequence (P18054 whole entry, looked up): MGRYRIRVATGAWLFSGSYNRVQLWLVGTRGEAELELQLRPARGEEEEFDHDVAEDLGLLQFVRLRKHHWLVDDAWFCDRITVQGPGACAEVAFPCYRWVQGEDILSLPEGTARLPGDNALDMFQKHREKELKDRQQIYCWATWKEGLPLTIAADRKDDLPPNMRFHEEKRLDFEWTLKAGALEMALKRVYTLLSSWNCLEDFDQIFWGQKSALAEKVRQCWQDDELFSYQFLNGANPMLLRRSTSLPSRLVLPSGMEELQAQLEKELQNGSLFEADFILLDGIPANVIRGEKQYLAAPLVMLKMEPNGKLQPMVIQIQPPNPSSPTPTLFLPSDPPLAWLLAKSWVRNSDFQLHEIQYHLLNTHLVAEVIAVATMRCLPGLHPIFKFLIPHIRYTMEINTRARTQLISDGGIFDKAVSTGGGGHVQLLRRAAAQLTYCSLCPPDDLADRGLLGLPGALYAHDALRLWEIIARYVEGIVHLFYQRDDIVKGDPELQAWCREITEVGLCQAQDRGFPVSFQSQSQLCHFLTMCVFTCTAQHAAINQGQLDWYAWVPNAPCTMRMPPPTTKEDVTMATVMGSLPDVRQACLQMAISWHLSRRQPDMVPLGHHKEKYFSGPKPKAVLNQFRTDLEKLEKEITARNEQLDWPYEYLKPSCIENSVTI

| Compound | Potency |
| --- | --- |
| O=C(Cc1ccc(Cl)cc1)N1Cc2ccccc2CC2(CCCN2CC2CCNC2)C1 (stereo not given) | inactive |
| CCOc1ccc(CN(CCc2ccc3c(c2)OCO3)Cc2ccc(C)cc2)cc1 | inactive |
| O=C(Nc1ccc2n(c1=O)C[C@H]1C[C@@H]2CN(Cc2ccc(F)cc2)C1)c1cccs1 | inactive |
| CSc1ccc(-c2ccc(=O)n3c2[C@@H]2C[C@@H](CN(S(C)(=O)=O)C2)C3)cc1 | inactive |
| CSc1ccc(-c2ccc(=O)n3c2[C@@H]2C[C@@H](CN(S(=O)(=O)c4cccs4)C2)C3)cc1 | 15.8 µM (active) |
| Cc1o[nH]c(=O)c1C[C@H](N)C(=O)O | inactive |
| CCCS(=O)(=O)N1C[C@@H]2C[C@H](C1)c1c(-c3ccc(Cl)cc3)ccc(=O)n1C2 | inactive |
| CSc1ccc(CN2CCN(C(=O)COc3ccc(C)cc3)CC2)cc1 | inactive |
| N[C@@]1(C(=O)O)CC[C@H](C(=O)O)C1 | inactive |
| O=C(O)C1CN(Cc2ncc[nH]2)CCN(C(=O)Cc2cccs2)C1 (stereo not given) | inactive |
| O=C(O)C1=NOC2CN(Cc3cccc(Br)n3)CC12 (stereo not given) | inactive |
| C#C[C@H]1CN2CC[C@H]1C[C@@H]2COC(=O)NCCC | 17.8 µM (active) |
| COc1ccccc1NC(=O)Nc1ccc2n(c1=O)C[C@H]1C[C@@H]2CN(C2CCOCC2)C1 | 14.1 µM (active) |
| c1cc2nc(C3CCNCC3)[nH]c2cn1 | inactive |
| CCN1C[C@]2(COC(=O)c3ccccc3N3C(=O)CC(C)C3=O)CC[C@H](OC)[C@@]34C5C[C@@H]6[C@@H](OC)C[C@@](O)(C5[C@H]6OC)[C@](O)([C@@H](OC)C23)[C@@H]14 (stereo not given in full) | inactive |
